Data reported in ChEMBL document CHEMBL3988442, “University of Dundee, Small-Polar-MMV Screening Library” (2021).
For some assays here: Measured potencies and affinities stand elsewhere.

Key:
Set-up in all cases: scale not given: direction of the effect not stated beside the values
[1] = biological target: Protein translocase subunit SecA (Escherichia coli (strain K12)) (UniProt P10408); test: Assay to Identify E. coli SecA ATPase Inhibitors; format: functional; settings: 30 µM
[2] = biological target: T1, Ubiquitin-activating enzyme e1, putative (Leishmania donovani (strain BPK282A1)) (UniProt E9BSI1); test: Leishmania donovani Ubiquitin Activating Enzyme (LdE1); format: functional; settings: 30 µM
T1 sequence (whole entry): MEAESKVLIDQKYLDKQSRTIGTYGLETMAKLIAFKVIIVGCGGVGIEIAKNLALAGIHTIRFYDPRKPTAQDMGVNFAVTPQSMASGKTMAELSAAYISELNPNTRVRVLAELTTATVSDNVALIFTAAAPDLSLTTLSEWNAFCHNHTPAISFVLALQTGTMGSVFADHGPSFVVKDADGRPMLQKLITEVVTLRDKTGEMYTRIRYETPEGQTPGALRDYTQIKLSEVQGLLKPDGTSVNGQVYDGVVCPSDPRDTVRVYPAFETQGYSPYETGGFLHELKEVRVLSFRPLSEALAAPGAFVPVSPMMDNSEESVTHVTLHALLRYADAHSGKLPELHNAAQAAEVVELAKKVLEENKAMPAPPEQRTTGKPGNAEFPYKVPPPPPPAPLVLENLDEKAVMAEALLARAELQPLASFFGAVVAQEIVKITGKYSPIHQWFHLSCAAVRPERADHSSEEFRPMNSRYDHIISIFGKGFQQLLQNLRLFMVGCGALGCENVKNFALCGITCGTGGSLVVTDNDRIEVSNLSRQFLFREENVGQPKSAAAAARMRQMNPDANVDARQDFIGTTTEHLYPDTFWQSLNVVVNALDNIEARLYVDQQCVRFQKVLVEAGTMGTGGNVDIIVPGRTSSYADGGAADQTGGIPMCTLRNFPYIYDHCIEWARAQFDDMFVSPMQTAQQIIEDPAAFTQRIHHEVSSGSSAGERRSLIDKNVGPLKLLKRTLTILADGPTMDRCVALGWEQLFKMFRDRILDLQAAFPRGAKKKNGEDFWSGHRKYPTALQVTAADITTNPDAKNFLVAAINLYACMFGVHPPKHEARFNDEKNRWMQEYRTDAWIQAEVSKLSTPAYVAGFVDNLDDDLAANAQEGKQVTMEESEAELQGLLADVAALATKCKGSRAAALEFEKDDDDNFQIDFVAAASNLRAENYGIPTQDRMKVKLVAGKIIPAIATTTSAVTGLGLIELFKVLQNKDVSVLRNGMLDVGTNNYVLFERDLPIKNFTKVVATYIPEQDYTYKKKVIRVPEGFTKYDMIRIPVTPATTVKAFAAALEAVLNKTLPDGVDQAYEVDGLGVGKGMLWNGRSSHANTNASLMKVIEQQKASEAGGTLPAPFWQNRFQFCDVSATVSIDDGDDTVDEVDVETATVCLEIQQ

[3] = biological target: AMP-activated protein kinase, AMPK (Homo sapiens) (UniProt P54646+O43741+P54619+Q9UGJ0+Q9Y478+Q13131+Q9UGI9); test: AMP-dependent Kinase enzyme assay. An in vitro enzyme assay that detects ADP turnover that is directly proportional to AMPK activity. This uses naive AMPK that is activated during the assay with MK-8722; format: functional; settings: 30 µM
[4] = biological target: Sialic acid-binding Ig-like lectin 9 (Homo sapiens) (UniProt Q9Y336); test: Hs-Siglec9 ALPHAscreen SOP 20170721; settings: 10 µM
Sialic acid-binding Ig-like lectin 9 (Homo sapiens), sequence (Q9Y336 whole entry): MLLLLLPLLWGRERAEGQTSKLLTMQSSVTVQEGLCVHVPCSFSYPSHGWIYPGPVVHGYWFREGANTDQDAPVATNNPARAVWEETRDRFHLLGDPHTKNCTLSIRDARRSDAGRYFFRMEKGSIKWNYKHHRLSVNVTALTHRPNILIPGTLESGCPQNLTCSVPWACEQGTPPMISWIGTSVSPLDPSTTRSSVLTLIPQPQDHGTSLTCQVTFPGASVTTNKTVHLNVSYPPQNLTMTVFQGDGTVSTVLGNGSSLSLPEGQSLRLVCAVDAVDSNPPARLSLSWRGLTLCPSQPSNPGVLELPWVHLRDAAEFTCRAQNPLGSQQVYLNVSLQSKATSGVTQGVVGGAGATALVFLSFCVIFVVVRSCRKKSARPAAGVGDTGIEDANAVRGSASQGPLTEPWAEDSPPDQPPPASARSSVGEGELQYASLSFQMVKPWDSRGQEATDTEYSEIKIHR

Trypanosoma cruzi = test: Trypanosoma cruzi phosphomannomutase and mannose-1-phosphate guanylyltransferase assay; format: functional; settings: 10 µM
[5] = biological target: T2, Arginase-2, mitochondrial (Homo sapiens) (UniProt P78540); test: in vitro enzyme assay to detect the production of urea directly proportional to the activity of Arginase II; format: functional; settings: 33.3 µM; also: in the data most compounds retested in dose-response had high values
T2 sequence (whole entry): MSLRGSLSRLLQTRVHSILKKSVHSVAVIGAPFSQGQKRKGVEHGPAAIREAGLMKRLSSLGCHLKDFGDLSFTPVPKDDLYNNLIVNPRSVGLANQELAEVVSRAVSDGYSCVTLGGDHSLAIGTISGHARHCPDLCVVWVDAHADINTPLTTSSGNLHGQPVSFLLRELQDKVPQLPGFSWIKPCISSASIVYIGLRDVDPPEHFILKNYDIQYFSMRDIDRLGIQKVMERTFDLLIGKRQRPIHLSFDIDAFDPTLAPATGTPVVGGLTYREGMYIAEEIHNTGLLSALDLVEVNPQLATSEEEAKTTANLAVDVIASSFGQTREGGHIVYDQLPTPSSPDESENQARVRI

[6] = biological target: T3, Proteasome subunit beta (Trypanosoma cruzi) (UniProt O96673); test: Trypanosoma cruzi proteasome chymotrypsin-like activity (TcProtChymo) assay.; also: in the data most compounds retested in dose-response had high values; format: functional; settings: 9.37 µM
T3 sequence (whole entry): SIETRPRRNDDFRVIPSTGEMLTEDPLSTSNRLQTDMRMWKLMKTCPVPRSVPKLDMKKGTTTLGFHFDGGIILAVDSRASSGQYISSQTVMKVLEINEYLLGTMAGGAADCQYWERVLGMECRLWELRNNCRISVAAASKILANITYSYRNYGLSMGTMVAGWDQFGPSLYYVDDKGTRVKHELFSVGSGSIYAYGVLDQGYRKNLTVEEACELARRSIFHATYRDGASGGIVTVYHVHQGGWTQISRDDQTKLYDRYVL

Homo sapiens = species: Homo sapiens; test: To identify inhibition of the IFN signalling (Jak-Stat) pathway via expression of an eGFP reporter gene under the control of an IFN-stimulated response element (ISRE) containing MxA promoter.; format: functional; settings: 30 µM
[7] = biological target: T4, Tyrosyl-tRNA synthetase, putative (Trypanosoma cruzi (strain CL Brener)) (UniProt Q4DSP6); test: Trypanosoma cruzi tyrosyl tRNA synthetase (TcYRS) _High Tyrosine SOP; format: functional; settings: 30 µM; also: in the data most compounds retested in dose-response had high values
T4 sequence (whole entry): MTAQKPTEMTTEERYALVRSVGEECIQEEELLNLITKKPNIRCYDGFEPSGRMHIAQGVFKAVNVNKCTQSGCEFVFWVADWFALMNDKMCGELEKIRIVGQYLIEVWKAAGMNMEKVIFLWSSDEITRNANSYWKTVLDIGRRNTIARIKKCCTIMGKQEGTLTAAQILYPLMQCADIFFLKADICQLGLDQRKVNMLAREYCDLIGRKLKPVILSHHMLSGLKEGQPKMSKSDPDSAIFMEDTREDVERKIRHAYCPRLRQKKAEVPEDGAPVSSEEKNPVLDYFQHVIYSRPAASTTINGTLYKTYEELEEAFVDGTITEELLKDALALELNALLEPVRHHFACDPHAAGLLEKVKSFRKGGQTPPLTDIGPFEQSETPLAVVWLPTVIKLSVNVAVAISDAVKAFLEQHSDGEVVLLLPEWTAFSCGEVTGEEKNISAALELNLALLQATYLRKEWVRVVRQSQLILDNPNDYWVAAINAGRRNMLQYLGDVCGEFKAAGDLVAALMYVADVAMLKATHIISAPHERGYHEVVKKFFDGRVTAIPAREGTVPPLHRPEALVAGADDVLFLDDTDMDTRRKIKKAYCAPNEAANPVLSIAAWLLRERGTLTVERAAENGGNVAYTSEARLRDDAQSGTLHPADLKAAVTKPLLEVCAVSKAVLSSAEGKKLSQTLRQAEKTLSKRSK

[8] = biological target: T4, Tyrosyl-tRNA synthetase, putative (Trypanosoma cruzi (strain CL Brener)); test: Trypanosoma cruzi tyrosyl tRNA synthetase (TcYRS) SOP; format: functional; settings: 30 µM
[9] = biological target: Chromo domain-containing protein 1 (Saccharomyces cerevisiae (strain ATCC 204508 / S288c) (Baker's yeast)) (UniProt P32657); test: ScCHD-1 Enzyme Inhibition Assay; format: functional; settings: 30 µM; also: in the data most compounds retested in dose-response had high values
Chromo domain-containing protein 1 (Saccharomyces cerevisiae (strain ATCC 204508 / S288c) (Baker's yeast)), sequence (P32657 whole entry, the tested form may be a part): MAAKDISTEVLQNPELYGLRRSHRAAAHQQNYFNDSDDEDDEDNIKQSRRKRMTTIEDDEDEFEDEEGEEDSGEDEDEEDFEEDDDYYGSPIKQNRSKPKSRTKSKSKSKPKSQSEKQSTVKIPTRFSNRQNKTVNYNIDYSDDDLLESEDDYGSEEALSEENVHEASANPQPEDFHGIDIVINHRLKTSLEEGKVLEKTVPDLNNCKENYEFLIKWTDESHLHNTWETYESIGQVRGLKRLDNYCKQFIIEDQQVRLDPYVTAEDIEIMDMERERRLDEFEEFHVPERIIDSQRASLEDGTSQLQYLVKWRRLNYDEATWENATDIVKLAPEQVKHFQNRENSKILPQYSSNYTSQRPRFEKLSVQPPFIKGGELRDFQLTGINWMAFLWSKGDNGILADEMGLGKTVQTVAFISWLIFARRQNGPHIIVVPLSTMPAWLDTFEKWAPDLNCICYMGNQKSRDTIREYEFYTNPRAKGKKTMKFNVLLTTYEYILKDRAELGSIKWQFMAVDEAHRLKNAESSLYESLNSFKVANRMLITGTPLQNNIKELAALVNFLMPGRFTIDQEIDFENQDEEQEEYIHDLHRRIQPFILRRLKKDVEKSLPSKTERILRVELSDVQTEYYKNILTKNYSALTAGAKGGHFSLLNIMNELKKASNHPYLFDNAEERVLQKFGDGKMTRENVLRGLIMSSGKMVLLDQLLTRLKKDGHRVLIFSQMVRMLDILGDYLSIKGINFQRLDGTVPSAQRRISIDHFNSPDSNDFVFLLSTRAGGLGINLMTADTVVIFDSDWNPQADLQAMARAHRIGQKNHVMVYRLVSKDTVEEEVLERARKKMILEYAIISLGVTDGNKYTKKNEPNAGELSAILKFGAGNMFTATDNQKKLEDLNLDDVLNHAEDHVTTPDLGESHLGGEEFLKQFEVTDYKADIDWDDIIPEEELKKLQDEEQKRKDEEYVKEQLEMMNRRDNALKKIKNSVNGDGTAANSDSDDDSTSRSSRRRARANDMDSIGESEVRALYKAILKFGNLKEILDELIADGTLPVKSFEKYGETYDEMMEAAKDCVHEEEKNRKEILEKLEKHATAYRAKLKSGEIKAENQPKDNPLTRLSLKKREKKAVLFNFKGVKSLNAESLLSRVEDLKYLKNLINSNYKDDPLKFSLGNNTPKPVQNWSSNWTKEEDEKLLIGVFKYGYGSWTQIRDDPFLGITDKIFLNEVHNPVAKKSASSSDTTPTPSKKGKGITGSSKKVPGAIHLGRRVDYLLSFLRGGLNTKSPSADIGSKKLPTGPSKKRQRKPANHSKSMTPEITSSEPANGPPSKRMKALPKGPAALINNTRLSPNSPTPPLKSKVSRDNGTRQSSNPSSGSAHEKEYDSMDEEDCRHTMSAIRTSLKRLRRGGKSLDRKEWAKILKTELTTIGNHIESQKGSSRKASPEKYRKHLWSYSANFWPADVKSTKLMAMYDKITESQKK

Protein translocase subunit SecA (Escherichia coli (strain K12)), sequence (P10408 whole entry): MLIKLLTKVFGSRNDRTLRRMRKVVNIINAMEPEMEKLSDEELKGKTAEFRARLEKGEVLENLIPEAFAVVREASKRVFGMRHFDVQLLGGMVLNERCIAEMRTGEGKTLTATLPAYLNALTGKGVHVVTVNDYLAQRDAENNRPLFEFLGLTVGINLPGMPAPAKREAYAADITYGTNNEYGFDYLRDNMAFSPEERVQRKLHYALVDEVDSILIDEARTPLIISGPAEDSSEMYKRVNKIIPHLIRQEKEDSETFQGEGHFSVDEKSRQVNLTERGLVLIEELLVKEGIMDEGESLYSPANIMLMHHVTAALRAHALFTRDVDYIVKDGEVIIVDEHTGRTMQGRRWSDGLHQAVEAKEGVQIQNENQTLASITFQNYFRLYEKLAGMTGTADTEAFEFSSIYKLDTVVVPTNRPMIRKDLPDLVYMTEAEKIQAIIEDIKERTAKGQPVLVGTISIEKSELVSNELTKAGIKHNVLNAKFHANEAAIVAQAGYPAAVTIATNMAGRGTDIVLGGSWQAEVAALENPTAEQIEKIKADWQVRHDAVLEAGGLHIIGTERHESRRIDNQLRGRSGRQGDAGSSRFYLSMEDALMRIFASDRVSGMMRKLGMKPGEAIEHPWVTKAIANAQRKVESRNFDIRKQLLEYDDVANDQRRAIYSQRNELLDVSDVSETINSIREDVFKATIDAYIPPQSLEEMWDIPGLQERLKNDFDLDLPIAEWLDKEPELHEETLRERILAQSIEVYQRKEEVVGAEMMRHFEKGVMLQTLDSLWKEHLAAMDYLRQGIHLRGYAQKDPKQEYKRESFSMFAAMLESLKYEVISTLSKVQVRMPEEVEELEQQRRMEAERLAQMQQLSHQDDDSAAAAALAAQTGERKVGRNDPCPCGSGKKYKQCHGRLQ

SMILES | Percent Effect [1] [%] | Percent Effect [2] [%] | Percent Effect [3] [%] | Percent Effect [4] [%] | Percent Effect (Trypanosoma cruzi) [%] | Percent Effect [5] [%] | Percent Effect [6] [%] | Percent Effect (Homo sapiens) [%] | Percent Effect [7] [%] | Percent Effect [8] [%] | Percent Effect [9] [%]
Oc1cc(CCC2CCCCN2)cc(-c2ccncc2)c1 (stereo unspecified) | -5.49 | 0 | -8.16 | 0.305 | -3.92 | 0.909 | 20.1 | 1.09 | 2.15 | 7.5 | -3.03
COc1cccc(CN2CCCCCC2c2cccc(C)c2)c1O (stereo unspecified) | -3.46 | -2.6 | 18.9 | -5.45 | -3.25 | -3.23 | 24 | 21.6 | -5.29 | -3.85 | -9.17
CC(C)(C)OC(=O)N1CCN(C(=O)c2sccc2C2CC2)CC1 | -1.99 | 8.86 | 5.24 | 1.31 | -2.56 | 9.25 | 6.17 | -13.8 | 3.12 | 5.06 | -5.68
O=C(N[C@@H]1CCNC[C@H]1O)c1ccc(F)c(Cl)c1 | -3.79 | 5.41 | 0.871 | 3.76 | -3.09 | -1.43 | 1.21 | -2.61 | 3.7 | 9.76 | -2.77
COc1cccc(COCC(=O)N2CCCC(N3CCCC3)CC2)c1 (stereo unspecified) | -1.29 | -10.5 | 4.62 | -2.23 | 2.26 | 0 | 6.52 | -5.01 | 14.2 | 7.32 | -0.94
CCC1=N[C@@]2(CC[C@@H]3CN(Cc4ccccc4F)C[C@@H]32)C(=O)N1CC | -5.1 | 0 | -2.64 | -1.67 | -1.17 | 12.5 | 18.7 | 5.93 | 12.9 | 18.3 | -6.7
Cc1cnn(CC(C)NCc2csc(-c3ccsc3)n2)c1 (stereo unspecified) | -3.78 | -3.8 | -1.07 | 0.382 | 0.923 | -1.94 | 28.1 | 12.5 | 6.25 | 12.7 | -20.9
Cc1noc(Cl)c1CCC(=O)N1CCC(CC(N)=O)CC1 | -6.39 | 18.4 | -6.93 | 6.68 | 6.63 | -3.96 | 13.6 | 10.4 | 4.43 | 18.5 | -7.5
Cc1ccc(C)n1-c1ccc(C(=O)NCCNc2ncccn2)cc1 | -1.31 | 7.89 | -10.7 | -3.65 | 3.46 | -6.83 | 15 | -6.26 | 9.36 | 18.5 | 0.738
Cn1nc2c(cc1=O)CN(CCc1nc3ccccc3c(=O)[nH]1)CC2 | -4.31 | 5.48 | -206 | -0.89 | 8.23 | 2.27 | 17.9 | 6.4 | -1.07 | 0 | -7.87
COCC(NC(=O)c1ccc[nH]1)c1cccc(C(F)(F)F)c1 (stereo unspecified) | -6.18 | 2.74 | -4.37 | 35.1 | 9.01 | 32.3 | 4.79 | 3.46 | 0 | 10 | -5.6
CC(C)n1ccnc1C1CCCN(c2ccccn2)C1 (stereo unspecified) | -4.71 | 5.33 | -0.644 | 4 | -2.43 | 0 | 18.7 | 15.1 | 3.83 | 11.1 | -7.89
CC(C)C(C(=O)N1CCN(c2ccncc2)CC1)n1cncn1 (stereo unspecified) | -5.41 | 15.6 | -0.644 | 10.9 | 6.98 | -34.5 | 11.8 | 8.3 | 4.3 | 13.6 | -7.32
O=C(c1ccsc1)N1CC(C(=O)N2CCOCC2)C2(CCOCC2)C1 (stereo unspecified) | -0.06 | 2.6 | 3.52 | 3.83 | -6.21 | -3.23 | 16.5 | 7.29 | -29.6 | -1.28 | -0.146
Cc1noc2ncc(C(=O)NCC3CCOC3)cc12 (stereo unspecified) | -4.3 | 0 | -6.17 | -5.94 | -6.96 | 1.53 | 6.35 | 26.5 | 2.45 | 0 | -12.5
COc1cc(N2C[C@H]3OCC[C@H]3[C@H](C(=O)NC3CC3)C2)ncn1 | -2.33 | 5.48 | -1.57 | 8.48 | 2.18 | 0.399 | 6.93 | 0.456 | 9.38 | 6.17 | -1.62
